HEK cytotox: Cytotoxic Profiling in HEK 293 Cell Line of Diverse Libraries Using Quantitative High-Throughput Screening | actives 6.6% (n = 94,000) | AID 1345083, 2018 | HEK 293 viability, ATP luminescence (CellTiter-Glo), 48-72 h | Potency, µM (series often up to 115 µM), for inactives: at the top dose activity change, negative = cytotoxicity, hits mostly inhibitors; further: potency means the concentration at half of the fitted maximal effect; on the % scale 0 is the no-effect control and ±100 the full control effect; nearly all actives have a fitted effect of over 60% in size
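ATP-coupled CellTiter-Glo luminescence served as viability read-out, recorded 10 min after reagent addition at room temperature. HEK 293 cells, 250 cells/well, had been incubated with pintool-transferred compound for 48 or 72 hr at 37 degree Celsius.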
hNpr1 antagonist: Natriuretic polypeptide receptor (hNpr1) antagonism - Primary qHTS; AID 1347048, 2019; Potency, µM (series often up to 46.3 µM), inactives show at the top dose activity change, negative = inhibition, hits mostly inhibitors; Atrial natriuretic peptide receptor 1 (Homo sapiens), P16066; actives 1.6% (n = 76,000); HEK293 hNpr1 GloSensor cGMP, ANP-stimulated luminescence; calls by dose curve; further: potency means the concentration at half of the fitted maximal effect; on the % scale 0 is the no-effect control and ±100 the full control effect; nearly all actives have a fitted effect of over 60% in size
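HEK293 cells stably expressing human Npr1 and cGMP GloSensor pGS-40F, loaded 2 h with 2% GloSensor reagent, given compound 30 min at room temperature. Luminescence read before and 20 min after 0.1 nM hNppA.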
FLuc inh: Firefly luciferase inhibition profiling of diverse chemical library using quantitative high-throughput screening; purified P. pyralis luciferase, luminescence, biochemical; Potency, µM (series often up to 115 µM), actives largely listed as inhibitors; actives 2.5% (n = 76,000); AID 1347043, 2019; further: potency means the concentration at half of the fitted maximal effect; on the % scale 0 is the no-effect control and ±100 the full control effect; nearly all actives have a fitted effect of over 65% in size
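Purified P. pyralis luciferase (10nM final) in 50mM Tris acetate pH 7.5, 10mM Mg acetate, 0.01% Tween-20, 0.05% BSA with 10uM D-luciferin and 10uM ATP. Compounds titrated qHTS. Luminescence imaged on CCD.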
GPT2 inhibitor: Primary qHTS assay for inhibitors of Glutamate pyruvate transaminase 2 (GPT2); Alanine aminotransferase 2 (Homo sapiens), Q8TD30; Recombinant GPT2, coupled pyruvate oxidase/HRP Amplex Red fluorescence; Potency, µM (titrated, usually from 57.7 µM), without a hit: top-dose activity change, negative = inhibition, actives largely listed as inhibitors; actives 0.25% (n = 100,000); AID 1671188, 2021; further: potency means the concentration at half of the fitted maximal effect; on the % scale 0 is the no-effect control and ±100 the full control effect; nearly all actives have a fitted effect of over 60% in size
Target sequence (Q8TD30 whole entry, looked up): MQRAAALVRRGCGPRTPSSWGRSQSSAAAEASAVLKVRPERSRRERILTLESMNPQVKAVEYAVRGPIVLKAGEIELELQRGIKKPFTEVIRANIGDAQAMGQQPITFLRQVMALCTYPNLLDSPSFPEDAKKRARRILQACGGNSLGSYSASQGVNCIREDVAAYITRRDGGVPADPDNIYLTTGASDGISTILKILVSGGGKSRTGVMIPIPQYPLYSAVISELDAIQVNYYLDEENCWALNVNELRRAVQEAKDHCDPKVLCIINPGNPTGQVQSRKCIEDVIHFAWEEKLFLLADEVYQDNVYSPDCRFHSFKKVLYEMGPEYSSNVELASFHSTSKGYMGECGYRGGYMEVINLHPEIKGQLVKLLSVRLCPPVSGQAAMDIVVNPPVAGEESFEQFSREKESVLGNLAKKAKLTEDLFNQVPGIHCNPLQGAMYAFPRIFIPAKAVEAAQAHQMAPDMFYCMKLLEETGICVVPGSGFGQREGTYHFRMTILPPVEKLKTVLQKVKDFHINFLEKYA
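GPT2 10ng/uL, a-KG 250uM, L-Ala 2mM, HEPES pH7.5 + 0.0001% Tween; 30 min RT. Then Amplex mix (PO/HRP/ThPP), 30 min RT dark, fluorescence. AOA 50uM used as positive control.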
NIH3T3 tox: Cytotoxic Profiling in NIH 3T3 Cell Line of Diverse Libraries Using Quantitative High-Throughput Screening; NIH 3T3 viability, CellTiter-Glo ATP luminescence, 48-72 h; Potency, µM (doses to about 96.7 µM), for the others: at the top dose activity change, negative = cytotoxicity, most hits filed as inhibitors; actives 4.3% (n = 94,000); AID 1345082, 2018; further: potency means the concentration at half of the fitted maximal effect; on the % scale 0 is the no-effect control and ±100 the full control effect; nearly all actives have a fitted effect of over 55% in size
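Luminescent ATP readout (CellTiter-Glo, 10 min RT) after 48 or 72 hr compound exposure of NIH 3T3 cells seeded at 400 cells/well in 1536-well format; quantitative HTS.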
GPT2 inh cnf: Confirmatory qHTS assay for inhibitors of Glutamate pyruvate transaminase 2 (GPT2) | GPT2 enzyme, coupled Amplex Red pyruvate fluorescence | Potency, µM, hits mostly inhibitors | AID 1671187, 2021 | shares compounds with GPT2 inhibitor | actives 90% (n = 95)
An asterisk follows results filed as active; i = inactive; ? = inconclusive; . = no result shown; ! = repeats disagree; [ ] = dose if it differs, or a comment. The list is not random: actives were taken first. Their share in the collection is about 10%. Unless noted, the call rests on the fitted dose curve; in most records, active means well fitted curve in the direction sought with a large enough effect; inconclusive means small, poorly fitted or top-dose-only effect, or another doubt; inactive means no such curve, though single readings can be large; an effect the other way counts as inactive or inconclusive.

SMILES	HEK cytotox	hNpr1 antagonist	FLuc inh	GPT2 inhibitor	NIH3T3 tox	GPT2 inh cnf
Cc1ccc(NC(=O)CCNc2c(C)nc3cnccn23)c(F)c1	-12.2%	-3.0%	i	?	-17.0%	6.85*
CC(C)(C)C1CCC2(CC1)NC(=O)N(CC(=O)N1CCN(c3ccccc3)CC1)C2=O (centres undefined)	-22.6%	1.2%	i	1.0%	-12.9%	.
CN(C)c1cccc(C(=O)N2CCNc3cnc(Nc4ccc(N5CCOCC5)cc4)nc3C2)c1	?	-25.9%	i	2µM*	-25.9%	1.93*
c1cncc(-c2ccnc(NCCCN3CCCc4ccccc43)n2)c1	?	-18.1%	i	?	22.4µM*	2.17*
c1ccc2c(CCNc3ccc(Nc4ccncc4)cc3)c[nH]c2c1	.	.	.	14.1µM*!	.	4.85*
CC1(C)CC[C@]2(C(=O)O)CC[C@]3(C)C(=CCC4[C@@]5(C)C[C@@H](O)[C@H](O)C(C)(C)C5CC[C@]43C)C2C1 (some centres undefined)	.	.	.	i	.	.
Cc1cccc(NC(=O)Cn2c(C)cc3nc4n(c(=O)c32)CCCCC4)c1C	-12.9%	-2.7%	i	0.7%	-28.3%	.
CCOc1ccc(CN2C[C@@H](CO)[C@H](c3ccncc3)C2)cc1	?	-19.9%	i	3.4%	-22.9%	.
O=C1CC2(CCN(Cc3ccccc3)CC2)Oc2ccccc21	?	-18.1%[70.6 µM]	?	i	?	.
COc1ccc(Nc2cc3c(cn2)NCCN(Cc2ccccc2)C3)cc1	79.4µM*	?	i	?	?	5.59*
COc1cccc(-c2nn(-c3ccccc3)c(OC(C)=O)c2-c2ccc(NC(=O)c3ccco3)cc2)c1	-29.4%	-19.0%	i	?	-15.3%	7.69*
O=C(c1cnccn1)N1CCC2(CC1)CCC(O)(CN1CCc3ccccc31)CC2	?	.	.	?	?	1.09*
CCOc1cc(N2CCC(O)CC2)ccc1Nc1ncc2c(n1)N(C)c1ccccc1C(=O)N2C	.	.	.	12.2µM*	.	3.06*
CSc1ncc(CN2CCC(n3nccc3NC(=O)Cc3ccccc3)CC2)cn1	-10.8%	-0.4%	i	i	-25.2%	.
Cc1cccc(-c2cccc(CN3CCCC(C(=O)NCC4CC4)C3)c2)c1 (centres undefined)	?	.	.	4.4%	?	.
COc1ccc(-c2cn3c(n2)CO[C@@H](CNCc2ccccc2OC)C3)cc1	?	2.6%[70.6 µM]	?	-4.3%[88.5 µM]	?	.
COc1ccc(Nc2cc(C(=O)NCc3cccnc3)c3c(c2)ncn3C)cc1	.	.	.	.	.	3.14*
c1cc(-c2noc(C3CCOCC3)n2)ccc1OC1CNC1	-19.4%	6.9%	?	-18.0%	-7.3%	.
CC(C)(C)C(=O)NC1CCCN(c2ccc3nnc(C4CC4)n3n2)C1 (centres undefined)	i	.	.	.	-4.6%	.
Cc1ccc(C)c(C(=O)Nc2ccc3c(N4CCCC4)ncnc3c2)c1	?	-2.2%	i	i	?	.
O=C1C(Cl)=C(NCCN2CCOCC2)C(=O)c2ncccc21	.	.	.	1.37µM*	.	1.53*
CN1CCCN(Cc2ccc3c(c2)OCO3)c2ccccc21	?	.	.	?	?	3.06*
COCCNC(=O)c1cc(N2CCOCC2)cc2c1OCCN2C	.	.	.	.	.	1.57*
COc1cc(-c2nc3c([nH]2)CCCNC3=O)ccc1O	i	6.4%	i	?	?	6.11*
CC[C@H]1CN(C(=O)Nc2cccc(OC)c2)CC[C@H]1CC(=O)NCc1ccccc1	-13.2%[172 µM]	-12.6%[70.6 µM]	i	i	-29.8%[174 µM]	.
COc1cccc([S+](=O)([O-])N2CCNc3cnc(Nc4ccc(N5CCOCC5)cc4)nc3C2)c1	?	2.3%	i	1.12µM*	-6.6%	1.22*
COc1ccc(CN2CCNc3cnc(Nc4ccccc4)cc3C2)cn1	?	-3.9%[70.6 µM]	i	?	?	3.14*
